The entries come from a sample that favours hits as a whole.
S1P2 agonist: S1P2 (human) receptor agonism; O95136; S1P2-expressing cell line, agonist reporter read-out; activation, % at 4.5 µM; 0.46% of 97,000 active; AID 729; in the data active = activation above about 16%;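 note: 0% = vehicle low control and 100% = maximal reference agonist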
Target sequence (O95136 whole entry, looked up): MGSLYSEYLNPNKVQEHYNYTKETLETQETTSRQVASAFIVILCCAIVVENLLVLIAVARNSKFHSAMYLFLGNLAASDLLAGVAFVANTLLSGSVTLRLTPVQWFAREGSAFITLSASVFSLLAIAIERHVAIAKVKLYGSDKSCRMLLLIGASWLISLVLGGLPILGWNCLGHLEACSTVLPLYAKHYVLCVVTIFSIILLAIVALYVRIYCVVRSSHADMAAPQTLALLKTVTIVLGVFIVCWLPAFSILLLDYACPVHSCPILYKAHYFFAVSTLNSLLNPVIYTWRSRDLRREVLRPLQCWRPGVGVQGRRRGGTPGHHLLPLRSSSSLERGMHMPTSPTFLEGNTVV
PostGolgi ctrl: yeast control strain growth, post-Golgi counter-screen. efflux-deficient yeast background strain, growth absorbance A615, 16 h. inhibition, % at 10 µM. 5% of 98,000 active. AID 738
GALR2 agonist: GALR2 (human) receptor agonism. GALR2-expressing cells, agonist activation read-out. activation, % (concentration not given with the values). O43603. 0.48% of 140,000 active; in the data active = activation above about 5%, passing the limit was not always enough;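 note: 0% = vehicle buffer wells and 100% = reference agonist at full effect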
GALR2 blocker: antagonists of human galanin receptor 2 (GALR2) | O43603 | GALR2-expressing cells, antagonist mode | inhibition, % at 4 µM | 0.39% of 140,000 active | AID 828; in the data active = inhibition above about 27%;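 note: cells stimulated with galanin 1-16 at roughly its EC80; 0% = agonist challenge control and 100% = basal control without agonist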
PostGolgi yeast: growth inhibition of a yeast mutant, post-Golgi transport screen; post-Golgi transport phenotypic cell assay; 0.9% of 98,000 active; inhibition, % at 10 µM; AID 739;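 note: yeast cells grown in 1536-well plates; yeast grown about 18 h at 30C before absorbance read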
S1P2 blocker: S1P2 (human) receptor antagonism | O95136 | cell-based S1P2 antagonist assay, inhibition at 5 uM | inhibition, % at 5 µM | 0.21% of 97,000 active; in the data active = inhibition above about 45%;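 note: CRE beta-lactamase reporter cells expressing human S1P2 stimulated with S1P; 0% = agonist at EC80 alone and 100% = agonist plus reference antagonist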
* marks the source's active call; other numbers are inactive results; . = no result given. Cut-off read from the data, not from the text of the source, unless noted: active = inhibition above about 30%; inactive = the rest.

SMILES | S1P2 agonist | PostGolgi ctrl | GALR2 agonist | GALR2 blocker | PostGolgi yeast | S1P2 blocker
COCCCn1c(=N)c(C(=O)NCc2ccc3c(c2)OCO3)cc2c(=O)n3ccccc3nc21 | 1 | 10 | 0 | 7 | -4 | -26
COc1ccc(-c2nnc(CSc3nc4ccccc4c(=O)n3C)o2)cc1OC | -5 | 0 | -3 | -8 | 32* | 12
CC(C)(C)c1ccc(C2C3=C(CCCC3=O)NC3=C2C(=O)c2ccccc23)cc1 (configuration not stated) | -8 | 32* | -2 | 1 | -18 | -8
COc1ccc(OC)c(NC(=O)c2nnn(Cc3ccccc3C)c2N)c1 | -8 | 34* | 0 | 11 | -10 | 1
COc1ccc(C2SCC(=O)N2CC23CC4CC(CC(C4)C2)C3)cc1 (configuration not stated) | -3 | 60* | -2 | -3 | 16 | -21
COC(=O)c1cccc(C(=O)Nc2ccc(F)cc2)n1 | -2 | 32* | 0 | 25 | -14 | -8
CC(C)n1c(=N)c(C(=O)NCCc2ccccc2)cc2c(=O)n3ccccc3nc21 | 94* | -1 | 18* | -22 | -4 | -68
Cc1ccc(S(=O)(=O)N[C@H](C(=O)OCn2nnc3ccccc3c2=O)C(C)C)cc1 | -3 | 35* | -2 | -3 | 3 | -8
Cc1ccccc1NC(=O)C1Cc2ccccc2CN1C(=O)OCc1ccccc1 (configuration not stated) | . | . | 0 | 11 | . | .
C/C(=N\NC(=O)c1ccc(Cn2cc(Br)cn2)o1)c1cccc(NC(=O)C(C)(C)C)c1 | . | . | 0 | 1 | . | .
CCC(=O)N1CCN(c2ccc(Cl)cc2NC(=O)c2ccc3c(c2)OCCO3)CC1 | -4 | 47* | 0 | -9 | -2 | 1
O=C(CCN1C(=O)S/C(=C\c2cccs2)C1=O)NC1=NCCS1 | . | . | -1 | 12 | . | .
O=C(O)CCC(=O)N1CCN(c2nc(-c3ccccc3Cl)c3cc(Br)ccc3n2)CC1 | 16* | 8 | 10 | 9 | 17 | -15
CSCCC(NC(=O)c1ccccc1)C(=O)OCC(=O)Nc1ccc(C)c(Cl)c1 (configuration not stated) | -6 | 31* | -4 | 11 | -2 | 5
CCN(Cc1ccccc1)C(c1cc2ccc(C)cc2[nH]c1=O)c1nnnn1CCOC (configuration not stated) | -10 | -2 | -4 | 12 | -5 | 1
CN1C(=O)CSc2ccc(NC(=O)Nc3ccccn3)cc21 | -12 | 7 | 0 | -12 | 0 | 51*
O=C(CSc1ccc(Cl)cc1)Nc1cccc(-c2nc3ccccc3[nH]2)c1 | . | . | 6.2* | 1 | . | .
COc1ccccc1C(N)=S | . | . | 0 | 8 | . | .
O=C(c1ccc(F)cc1)N1CCN(c2ccc([N+](=O)[O-])c(N3CCCCC3)c2)CC1 | -3 | 13 | 0 | -12 | -7 | 7
CCCCOc1ccc(C(=O)N2CC(C)OC(C)C2)cc1 (configuration not stated) | -1 | 5 | -1 | 7 | 1 | -17
O=C(NC(=O)N1CCN(c2ccccc2F)CC1)c1ccccc1 | -8 | 15 | -2 | 7 | 3 | 2
COCCn1c(C23CC4CC(CC(C4)C2)C3)n[nH]c1=S | -2 | 32* | -1 | -9 | 11 | -2
COC(=O)c1ccc(Cl)c(NC(=O)CN(c2ccccc2)S(=O)(=O)c2ccc(OC)cc2)c1 | . | . | 0 | 1 | . | .
N#Cc1nc(COc2ccccc2Cl)oc1NCc1cccnc1 | 0 | 47* | -1 | 12 | 59* | -12
CC1CCCC(NC(=O)COC(=O)Cc2ccsc2)C1C (configuration not stated) | -1 | 11 | -1 | -2 | 5 | -8
SMILES | S1P2 agonist | PostGolgi ctrl | GALR2 agonist | GALR2 blocker | PostGolgi yeast | S1P2 blocker
Oc1ccc(-c2csc(-c3ccccc3)n2)cc1O | -2 | 59* | -3 | -4 | 1 | -7
COC(=O)N1CCN(c2ccc(Cl)c(Cl)c2)CC1 | -1 | -2 | -2 | -7 | 5 | -22
O=C(COc1cccc2ccccc12)N1c2ccccc2CCc2ccccc21 | -8 | 32* | 0 | -7 | 18 | 11
O=C(NCc1ccccc1)c1c(F)c(F)c(F)c(F)c1F | -3 | -8 | -2 | 11 | 4 | 10
O=C(c1cnccn1)N(c1ccccc1)C1(C(=O)NC2CCCCC2)CCCCC1 | -2 | 33* | -5 | 4 | 0 | 15
c1ccc(-c2csc(N3CCN(c4ccccn4)CC3)n2)cc1 | -2 | 41* | -1 | -10 | -3 | -7
CCCC(=O)N=C1SC2CS(=O)(=O)CC2N1c1ccc(-c2nc3ccc(C)cc3s2)cc1 (configuration not stated) | . | . | 0 | 0 | . | .
CC(=O)Nc1ccc(/C(C)=N/NS(=O)(=O)c2ccc(C)cc2)cc1 | -6 | 1 | -3 | 4 | -7 | 20
Cc1ccc(Nc2cc(=O)oc3ccccc23)c(C)c1 | -4 | 44* | -3 | -1 | 18 | -12
CC1CCCCN1Cc1c(O)ccc2c(=O)c(-c3nc4ccccc4s3)c(N)oc12 (configuration not stated) | . | . | -1 | 11 | . | .
